According to PubChem BioAssay AID1241 (SRMLSC, 2008):
Screen size: about 1,200 compounds; about 840 (70%) were called active. How the calls were made is not given here. So high a share suggests a set chosen from earlier hits. These entries were drawn from the full list. Entries with a potency or affinity are not part of this list.

Experiment: NF-kB promoter reporter activators, neuronal cells, dose response, cell-based, SH-SY5Y, luciferase (AID 1241)
Conditions: series mostly up to 30 µM; fold induction over control: at the top concentration

Fold induction over control, inactive:
CCN1CCCc2cc(CN(CCN3CCOCC3)C(=S)Nc3cccc(Cl)c3)ccc21 0.89
CCc1nc(Sc2nnnn2-c2ccccc2)c2c3c(sc2n1)CCCC3 6.97 [at 15 µM]
CCC/C=N/Nc1nc2ccccc2s1 8.91
CCCNC(=O)c1cc(-c2ccc(OC)cc2)on1 13
O=c1cc(-c2ccc3c(c2)OCCO3)oc2ccc(Cl)cc12 10.2 [at 3.75 µM]
COc1ccc(C(=O)c2oc3ccc(OC)cc3c2N)cc1 9.59
N/C(=N\OC(=O)COc1ccc(Cl)cc1Cl)c1ccncc1 7.15
Brc1ccc(-c2nc3ccccc3s2)s1 12.4
COc1cccc(-c2nc3ccccc3s2)c1O 12.9 [at 15 µM]
Cc1ccc2[nH]c(-c3ccccc3)cc(=O)c2c1 12.2
Cc1ccc(-c2cc(=O)c3cc(C)ccc3[nH]2)cc1 11 [at 15 µM]
Clc1ccc2nc3c4ccccc4cnn3c2c1 11.6 [at 15 µM]
C/C(N)=C(/C#N)C(=O)CSc1nnc(-c2ccccc2Br)o1 11.6 [at 7.5 µM]
CCOC(=O)/C(=C\c1ccc(OC(F)F)cc1)C1=Nn2c(nnc2-c2ccc(Cl)cc2)SC1 5.95 [at 7.5 µM]
CC(OC(=O)CCc1nc2ccccc2c(=O)[nH]1)C(=O)c1ccc(C(C)(C)C)cc1 (stereo not drawn) 2.93
CCCOC(=O)c1ccc(NC(=O)CC(C)(C)C)cc1 8.07
COc1ccc(-c2cc(-c3ccccc3)c(C#N)c(S(C)(=O)=O)n2)cc1 4.91 [at 15 µM]
CC1=CN2C(=N)/C(=C/c3ccco3)C(=O)N=C2S1 9.51
Cc1cc(NC2CCCCC2)n2c(n1)nc1ccccc12 1.3
Cc1cccc(-c2c(O)cc(=O)[nH]c2Cl)c1 0.97
CC(C)Oc1ccc2c(=O)c(-c3ccccc3)coc2c1 12.8
CCOc1cc(/C=C2/NC(=O)N(Cc3ccccc3F)C2=O)ccc1O 1.35
Cc1cc(C)nc(Sc2nc(C)nc3c2oc2ccccc23)n1 6.8
COC(=O)C1C(=O)/C(=C/N(C)C)C(=O)CC1(C)C (stereo not drawn) 1.08
Clc1ccc(-c2cc(CSc3ccccc3)on2)cc1 9.85
O=C(NCCN1CCOCC1)c1cc(-c2cccs2)on1 8.73
O=C1N/C(=C/c2ccc(N3CCOCC3)o2)C(=O)N1c1ccccc1 1.59
CCOc1ccc(C2=NNC(c3cccs3)=Nc3ccc(OC)cc32)cc1 0.8
COc1ccc(/C=N/n2c(-c3cccs3)n[nH]c2=S)cc1 2.22
COc1ccc(/C=N/NC(=O)COc2ccccc2-c2ccccc2)cc1 3
COc1ccc(/C=N/Nc2ccc([N+](=O)[O-])cc2S(=O)(=O)N2CCN(C)CC2)cc1 1.22
CNC(=S)N/N=C(\C)c1ccc(N2CCOCC2)cc1 1.55
COC(=O)N/N=C(/c1ccccc1)C1CCCCC1 1.01
O=c1c2c(nc3cc(-c4cccc(Cl)c4)[nH]n13)CCC2 11.5
O=C(Nc1ccc2ccccc2c1)c1cnccn1 10.2
c1ccc(Nc2nc3ccccc3o2)cc1 12.6
NC(N)=N/N=C/c1ccc(OCc2ccc(Cl)cc2)cc1 5.51 [at 7.5 µM]
Cn1cccc1/C=C1\Cc2ccccc2C1=O 10.4
COc1ccc(C(=O)/C=C/c2cccs2)c(OC(=O)c2cccc([N+](=O)[O-])c2)c1 11.9
COc1ccc(/C=C\c2nc(=O)c3ccccc3o2)cc1 15.8 [at 7.5 µM]
Cc1nc(SCc2ccc(Cl)cc2)ncc1C(=O)O 1.29
CC(=O)Nc1cc2nn(-c3ccccc3)nc2cc1Cl 12.6 [at 7.5 µM]
CC(C)CC(=O)Nc1ccc2c(c1)oc1ccccc12 11.7
COc1ccc(-[n+]2c(C)cc(/C=C3\Sc4ccccc4N3C)cc2C)cc1 0.76
Cc1ccc(C2=NN3C(C2)c2ccccc2OC32C(=O)Nc3ccccc32)cc1 (stereo not drawn) 9.54
C=CCN=Cc1c(C)[nH]n(-c2ccccc2)c1=O 2.13
Cc1[nH]n(-c2ccccc2)c(=O)c1C=NC1CCCCC1 1.35
O=C(Nc1ccccc1O)c1ccc(Cl)cc1 6.47
CCOC(=O)c1noc(C)c1C(=O)Nc1nccs1 1.14
COc1cccc(NC(=S)N(CCN(C)C)Cc2cccs2)c1 1.01
O=C(c1ccco1)n1c(=S)nc2ccccn21 12.4
Cc1ccc(C(=O)CSc2nsc(C)c2C#N)cc1 8.66
Cc1cccc2nc(=S)n(C(=O)c3ccco3)n12 13
CCOC1CS(=O)(=O)CC1OCC (stereo not drawn) 1.16
O=C(c1ccccc1)c1ccccc1C(=O)N1CCCC1 1.09
COc1ccc(N=c2sc3ccccc3n2C)cc1 9.89
Cc1cccc(/C(N)=N/OC(=O)c2cccs2)c1 9.94
COc1ccc(N=C2C(=Nc3ccc(OC)cc3)N(c3ccccc3)C(=S)N2C(=O)c2ccc(Cl)cc2)cc1 1.17
COc1cc(C2C(S(=O)(=O)c3ccccc3)CON2C)ccc1OCc1ccc(F)cc1 (stereo not drawn) 1.13
O=C(Oc1ccccc1/C=C\C(=O)c1cc2ccccc2o1)c1ccccc1 13.7
Cn1c(SCc2ccc(C#N)cc2Cl)nc2ccccc21 8.91
c1ccc(C2=Nc3ccccc3SC2c2nc3ccccc3[nH]2)cc1 (stereo not drawn) 4.04
c1ccc2nc3c(nc2c1)[nH]c1ccccc13 7.78
COC(=O)c1ccc(COn2nnc3ccccc32)cc1 9.21
CCCOc1ccc2c3c(c(=O)oc2c1OCCC)CCC3 3.44
O=C(Oc1ccc(-c2ccccc2)cc1)N1CCCCC1 2.54
O=C(NCCCN1CCOCC1)c1cc(-c2ccccc2)on1 8.39
COc1ccccc1-c1cc(C(=O)N2CCCCC2)no1 8.4
O=C(NCCN1CCOCC1)c1cc(-c2ccccc2)on1 5.86
Cc1cccc(-c2cc3nc(C)cc(C)n3n2)c1 9.12
CNc1nc(-c2ccccn2)nnc1-c1ccccc1 1.07
CN1CCN(CC(=O)N2c3ccccc3C(C)(c3ccccc3)CC2(C)C)CC1 (stereo not drawn) 2.19
Cc1cccc(-c2noc(-c3ccc(F)cc3)n2)c1 12.8
O=C(Nc1ccc(N2CCCC2=O)cc1)c1cccc(F)c1 6.57
O=C(CSc1nc(Nc2ccccc2)nc(N2CCOCC2)n1)Nc1ccccc1Cl 0.84
Cc1ccc(-c2cnc3cc(C)nn3c2)cc1 9.08 [at 7.5 µM]
CCCc1cc(C(=O)Nc2cc(Br)ccc2O)no1 2.58
N#Cc1ncc(-c2ccc3c(c2)OCCOCCOCCOCCOCCO3)nc1C#N 6.81
